# From PubChem BioAssay (NCI)
# About 83,000 compounds went through this panel and 20% of them were active in at least one assay; those are over-represented in the sample as a whole.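 Treatment: one concentration, 48 hours, 96-well format. Scoring: percent growth, with anything below 10 considered active.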 Values without a mark were called inactive. The source made the active and inactive calls.
# Test system: LOX IMVI melanoma
# Assay: NCI-60 one-dose screen, 48 h (100 = growth as untreated, 0 = no growth, -100 = all killed)
# Details: 10 µM unless noted
# Experimental: Growth inhibition of the LOX IMVI human tumor cell line is measured as a screen for anti-cancer activity. Cells are grown in 96 well plates and exposed to the test compound for 48 hours. Compounds are tested at a single concentration, which is 10^-5 M for most compounds. The reported endpoint is percent growth (GI% or GIPRCNT), where numbers from 0 - 100% represent growth inhibition, and numbers from -100% - 0 represent cell death. For example, a value of 40 represents 60% growth inhibition. A value of 0 means no net growth occurred over the course of the experiment. A value of -40 indicates 40% of cells at the beginning of the experiment died by the end of the experiment. A value of -100 means all cells are dead at the end of the experiment.
# NCI-60 Human Tumor Cell Lines Screen was performed using the standard one-dose NCI protocol, which is described in more detail at https://dtp.cancer.gov/discovery_development/nci-60/default.htm.
# Compounds with GIPRCNT values below 10 were considered active. Activity score was based on GIPRCNT using the following formula: […]
# Score is 0 for GIPRCNT values of 100 or above, 50 for GIPRCNT values of 0, and 100 for GIPRCNT values of -100.
row,SMILES,growth
1,CCOC(=O)CCN(c1c(Cl)ssc1=O)C(C)C,94.4%
2,C[N+]1(C)C2CC[C@@H]1CC(OC(=O)C(O)c1ccccc1)C2 (stereo not given in full),102%
3,Cc1n(Cc2ccc3ccccc3c2)cc[n+]1Cc1ccc2ccccc2c1,-75% (active)
4,Cc1ccc(C(NC(=O)c2ccccc2)c2ccc3cccnc3c2O)cc1 (stereo not given),11.1%
5,O=C1/C=C/[C@@H](O)[C@@H]2C[C@@H](O)C[C@H]2/C=C/CCC[C@H](CO)O1,-44.8% (active)
6,COC(=O)C1(NC(=O)CNC(=O)OCc2ccccc2)CCCC1,97.3%
7,COc1cnc2c(c1)C(=O)c1c-2n(CCCNC2=NCCS2)c(=O)c2cc(F)ccc12,-73.8% (active)
8,COc1cc(/C=C/C(=O)C(C(=O)/C=C/c2ccc(OC(=O)CCNC34CC5CC(CC(C5)C3)C4)c(OC)c2)C(=O)CCNC23CC4CC(CC(C4)C2)C3)ccc1OC(=O)CCNC12CC3CC(CC(C3)C1)C2 (stereo not given),-72.7% (active)
9,COc1cc(-c2nnc(-c3nc(-c4cc(OC)c(OC)c(OC)c4)n4ccccc34)o2)ccc1N,56.3%
10,CC1c2ccccc2-c2ccccc2N1C (stereo not given),94.6%
11,COc1cc(OC)c2c(c1Cl)O[C@]1(C2=O)C(OCc2ccccc2)=CC(=O)C[C@H]1C,17.9%
12,O=C(COc1cccc(/C=C2\Oc3ccc4ccccc4c3C2=O)c1)c1ccc(Cl)cc1,10.6%
13,c1ccc(N2c3nc4ccccc4cc3Sc3cc4ccccc4nc32)nc1,84.1%
14,COc1ccc2ncccc2c1Cc1c(OC)ccc2ncccc12,68.4%
15,Cn1c(N2N=C(c3ccc(Cl)cc3)CC2c2ccccc2)nc(-c2ccccc2)c(C#N)c1=O (stereo not given),70.9%
16,O=Cc1ncc(-c2ccc(C(F)(F)F)cc2)c(NC2CCCCCC2)n1,-73.4% [100 µM] (active)
17,N#Cc1c(-c2ccccc2)cc(-c2ccccc2)n(CCCCCCC(=O)O)c1=O,89.2%
18,Cc1cc(-c2ccccc2)cc(C)n1,96.9%
19,CCCCCCCCCCOC(C)=O,108%
20,O=C(Nc1nc(-c2ccc(Cl)cc2)cs1)c1cc(-c2ccc(Br)cc2)nc2ccc(Cl)cc12,20.3%

row,SMILES,growth
1,FC(F)(F)c1cc(-c2nnc3n2N=C(N2CCCC2)CS3)cc(C(F)(F)F)c1,84.3%
2,N#Cc1c(NC(=O)c2ccco2)[n+]([O-])c2cc(Cl)c(Cl)cc2[n+]1[O-],90.5%
3,CC(=O)N1N=C(c2ccc(C(F)(F)F)cc2)CC1c1ccc2c(c1)OCO2 (stereo not given),81.4%
4,CCCCCCCCN(CCO)CCCCCCCC,102%
5,Cc1[nH]ccc2cc3nc4ccccc4c3cc12,12%
6,CCCCc1n(Cc2ccc3ccccc3c2)cc[n+]1Cc1ccc2ccccc2c1,-88.2% (active)
7,[N-]=[N+]=NCc1cccc(/C(O)=C/C(=O)C(=O)O)c1,92.6%
8,CC(=O)N1N=C(c2ccc(Cl)cc2)CC1c1c(C)nn(-c2ccccc2)c1N(C)Cc1ccccc1 (stereo not given),84.1%
9,N#Cc1ncc(-c2ccc(C(F)(F)F)cc2)c(NC2CCCCCC2)n1,32.5%
10,O=[N+]([O-])c1ccc(N=Nc2c(Cl)cc(O)cc2Cl)cc1,-12.7% (active)
11,COc1cc(/C=C/C(=O)C(C(=O)/C=C/c2ccc(OC(=O)CCNc3nnc(C)s3)c(OC)c2)C(=O)CCNc2nnc(C)s2)ccc1OC(=O)CCNc1nnc(C)s1,-68.7% (active)
12,COc1ccc(C2=NN(C=O)C(c3cccc(Nc4ccnc5cc(Cl)ccc45)c3)C2)cc1 (stereo not given),25%
13,OCCCc1n(Cc2ccc3ccccc3c2)c2ccccc2[n+]1Cc1ccc2ccccc2c1,-41.9% (active)
14,COc1ccc2nc(N/N=C(\C)c3ccccn3)cc(C)c2c1,-99.1% (active)
15,CCOc1cc(/C=C/C(=O)CC(=O)/C=C/c2ccc(OC(=O)CNc3nc4ccc(OC)cc4s3)c(OCC)c2)ccc1OC(=O)CNc1nc2ccc(OC)cc2s1,6.98% (active)
16,CC(C)N(Cc1ccccc1)c1c(Cl)ssc1=O,96.3%
17,COc1ccc2c(c1)[n+](=O)c(C(=O)/C=C/c1cc(OC)c(OC)c(OC)c1)c(C)n2[O-],55.1%
18,COc1cc(/C=C/c2cc(/C=C/c3ccc(O)c(OC)c3)n(C(=O)Cc3ccccc3)n2)ccc1O,5.18% (active)
19,O=C(Nc1ccc(Cl)cc1)Nc1nc2ccc(OC(F)(F)F)cc2o1,103%
20,O=C(c1ccccc1)c1ccc(Oc2ccc([N+](=O)[O-])cc2[N+](=O)[O-])cc1,5.97% (active)
